Source: PubChem BioAssay (National Center for Advancing Translational Sciences (NCATS))
Compounds with a hit are over-represented: about 7.6% of the library has one in this group of screens.
MCF10A rereplic = inducers of DNA re-replication in MCF 10A breast cells; 2.9% of 350,000 active; AID 624296; Potency, µM (highest dose often 46.1 µM), hits mostly activators; MCF 10A DNA re-replication, Hoechst nuclear intensity, 48 h; further: nearly all actives have a fitted effect of over 50% in size
KCNH2 3.1 block = inhibitors of human KCNH2 3.1 potassium channel isoform; U2OS KCNH2 3.1, thallium flux FluxOr; hits give low values; 0.95% of 340,000 active; AID 720553; activity change, % (tested at about 1.8 µM);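 active means maximum activity change below -70%; inconclusive means maximum activity change from -70% to -50%; inactive means maximum activity change above -50%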;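 further: thallium influx rate constant from kinetic fluorescence after stimulation buffer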
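FluxOr-based Tl+ influx in U2OS cells transduced with KCNH2 3.1 virus; rate constants normalized to DMSO controls.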
KCNH2 WT inh = inhibitors of human wildtype KCNH2 potassium channel; AID 720551; 0.37% of 340,000 active; Q12809; U2OS, BacMam KCNH2, thallium flux FluxOr; hits give low values; activity change, % at 1.84 µM;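 active means maximum activity change below -70%; inconclusive means maximum activity change between -70% and -50%; inactive means maximum activity change above -50%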
Target sequence (Q12809 whole entry, looked up): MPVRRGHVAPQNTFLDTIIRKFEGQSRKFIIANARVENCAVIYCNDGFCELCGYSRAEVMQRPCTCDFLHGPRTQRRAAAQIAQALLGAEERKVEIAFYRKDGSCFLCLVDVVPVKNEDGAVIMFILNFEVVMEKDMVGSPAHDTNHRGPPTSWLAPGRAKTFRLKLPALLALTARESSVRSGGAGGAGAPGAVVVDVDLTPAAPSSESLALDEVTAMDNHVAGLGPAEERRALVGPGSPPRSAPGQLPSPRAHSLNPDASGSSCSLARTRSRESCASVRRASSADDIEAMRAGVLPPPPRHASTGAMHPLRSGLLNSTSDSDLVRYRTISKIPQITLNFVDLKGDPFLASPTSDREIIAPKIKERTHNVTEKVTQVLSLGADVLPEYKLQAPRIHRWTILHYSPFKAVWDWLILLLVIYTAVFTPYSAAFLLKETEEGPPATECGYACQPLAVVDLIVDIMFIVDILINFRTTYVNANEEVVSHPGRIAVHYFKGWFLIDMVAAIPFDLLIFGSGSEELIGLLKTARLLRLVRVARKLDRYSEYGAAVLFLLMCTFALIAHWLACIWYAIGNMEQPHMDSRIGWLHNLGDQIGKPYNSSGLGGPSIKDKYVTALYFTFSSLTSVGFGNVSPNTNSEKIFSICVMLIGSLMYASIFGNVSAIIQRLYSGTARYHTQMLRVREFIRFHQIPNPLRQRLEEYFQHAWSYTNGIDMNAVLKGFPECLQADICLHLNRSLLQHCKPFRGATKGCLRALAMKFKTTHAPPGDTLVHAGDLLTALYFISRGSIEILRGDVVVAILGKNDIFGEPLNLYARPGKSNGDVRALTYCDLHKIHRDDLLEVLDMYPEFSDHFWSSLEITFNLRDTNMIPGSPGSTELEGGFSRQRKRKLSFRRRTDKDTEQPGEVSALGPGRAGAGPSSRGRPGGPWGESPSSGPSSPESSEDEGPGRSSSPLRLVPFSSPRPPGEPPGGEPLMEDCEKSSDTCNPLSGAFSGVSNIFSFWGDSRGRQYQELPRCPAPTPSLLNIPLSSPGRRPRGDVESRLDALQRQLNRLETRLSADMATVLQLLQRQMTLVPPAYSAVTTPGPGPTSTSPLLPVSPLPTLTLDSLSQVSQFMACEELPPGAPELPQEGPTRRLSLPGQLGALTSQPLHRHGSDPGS
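U2OS cells were transduced with wild-type KCNH2 virus (2.03 x 10^8 / mL) for 4 h at room temperature, then cultured overnight at 37 C. Thallium flux was read with FluxOr dye. Rate constants were normalized to DMSO controls.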
KB-3-1 tox = KB-3-1 parental cell cytotoxicity | KB-3-1 viability, CellTiter-Glo ATP luminescence, 72 h | Potency, µM (titrated, usually from 46.1 µM), usual class: cytotoxic | 1.4% of 400,000 active; further: nearly all actives have a fitted effect of over 60% in size
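Luminescent ATP read-out (CellTiter-Glo) measures survival of drug-naive KB-3-1 cells after 72 h compound exposure at 37 °C. Titration series was screened from lowest to highest concentration, with DMSO vehicle plates as background controls.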
KB-V1 MDR tox = KB-V1 MDR subline cytotoxicity; KB-V1 MDR cells viability, CellTiter-Glo, 72 h; Potency, µM (doses to about 46.1 µM), hits mostly cytotoxic; 3.4% of 400,000 active; further: nearly all actives have a fitted effect of over 60% in size
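Cytotoxicity toward P-gp-expressing KB-V1 cells was determined as loss of CellTiter-Glo luminescence after 72 h at 37 degrees C. Compounds were tested in quantitative HTS format across a concentration range, with curves fitted to normalized data.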
SW480 rerep = inducers of DNA re-replication in SW480 colon cancer cells. AID 624297. SW480 DNA re-replication, Hoechst DNA content imaging, 48 h. Potency, µM (doses to about 46.1 µM), usual class: activators. 1.8% of 340,000 active; further: nearly all actives have a fitted effect of over 55% in size
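DNA re-replication was detected as more nuclei of elevated Hoechst intensity after 48 hr exposure to compound (23 nL pinned per well of 250 cells).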
Large screens that a line does not name were inactive; ! = a repeat was not active. Unless noted, the call rests on the fitted dose curve; in most records, active means well fitted curve in the direction sought with a large enough effect; inconclusive means small, poorly fitted or top-dose-only effect, or another doubt; inactive means no such curve, though single readings can be large; an effect the other way counts as inactive or inconclusive.

Cc1ccc(S(=O)(=O)NNC(=O)c2ccc(O)cc2)cc1	none
COc1ccccc1CC(=O)N1CCN(c2cccc(C(F)(F)F)c2)CC1	KB-V1 MDR tox 11.6µM
Cc1noc(/C=C/c2nn(C)cc2Cl)c1[N+](=O)[O-]	MCF10A rereplic 21µM, KB-3-1 tox inconclusive, KB-V1 MDR tox inconclusive, SW480 rerep inconclusive
COc1cccc(/C=N/Nc2nc(Nc3ccc([N+](=O)[O-])cc3)nc(N3CCCC3)n2)c1O	KB-3-1 tox 16µM, KB-V1 MDR tox inconclusive, SW480 rerep 5.8µM
Cc1cccc(C(=O)OC(C)C(=O)Nc2ccc(S(=O)(=O)Nc3ncccn3)cc2)c1C (stereo unspecified)	none
CCCn1c(C(CO)Nc2nc(-c3cccc(Br)c3)cs2)nc2ccccc21 (stereo unspecified)	none
CC(C)c1ccc(/C=N/NC(=O)c2cc(-c3cccc([N+](=O)[O-])c3)n[nH]2)cc1	MCF10A rereplic 18.4µM, KB-3-1 tox inconclusive
COc1ccc(C(=O)Nc2ccccc2C(=O)Nc2cc(C)ccn2)cc1	MCF10A rereplic inconclusive, KB-3-1 tox inconclusive, KB-V1 MDR tox inconclusive
CCOC(=O)c1c(-c2ccccc2)csc1NC(=O)C1CCCO1 (stereo unspecified)	none
Cc1ccc(C)c(N2CCN(C(=O)C3CCN(c4nc(C)cc(C)n4)CC3)CC2)c1	KB-3-1 tox inconclusive, KB-V1 MDR tox 3.7µM
Cc1cccc2c(N=NC(=O)C(C)n3cnc4ccccc4c3=O)c(O)[nH]c12 (stereo unspecified)	none
COc1cc(/C=C/C(=O)c2ccc(C)cc2)ccc1OCC#N	MCF10A rereplic inconclusive, KB-3-1 tox inconclusive, KB-V1 MDR tox 15µM, SW480 rerep 16µM
O=C(NCC1CC1)c1ccc2nc(-c3ccoc3)c(-c3ccoc3)nc2c1	none (no result: MCF10A rereplic, KCNH2 3.1 block, KCNH2 WT inh, SW480 rerep)
CCN(CC)c1ccc(N=Cc2c(C)[nH]c3ccccc23)cc1	SW480 rerep 8.2µM
c1coc(CNc2ncnc3c2[nH]c2ccccc23)c1	KB-3-1 tox inconclusive (no result: MCF10A rereplic, KCNH2 3.1 block, KCNH2 WT inh, SW480 rerep)
CS(=O)(=O)c1ccc2nc(NC(=O)C3CCCO3)sc2c1 (stereo unspecified)	none
COc1ccc(C(=O)/C=C/c2cn(CC(O)CN3CCc4ccccc43)c3ccccc23)cc1OC (stereo unspecified)	KB-V1 MDR tox inconclusive (no result: MCF10A rereplic, KCNH2 3.1 block, KCNH2 WT inh, SW480 rerep)
O=C(Nc1cccc(NC(=O)c2cccs2)c1)c1ccc([N+](=O)[O-])o1	KB-3-1 tox 16µM, KB-V1 MDR tox inconclusive, SW480 rerep inconclusive
Fc1ccc(C2CCNCC2COc2ccc3c(c2)OCO3)cc1 (stereo unspecified)	MCF10A rereplic inconclusive, KB-3-1 tox inconclusive, KB-V1 MDR tox inconclusive, SW480 rerep inconclusive
C/C(=N\NC(=O)c1c([N+](=O)[O-])c(C)nn1C)c1ccc(NC(=O)C2CCCC2)cc1	MCF10A rereplic 0.41µM, KB-3-1 tox 0.46µM, KB-V1 MDR tox 6.5µM, SW480 rerep 5.8µM
Cc1ccc(F)cc1NC(=O)c1cnccn1	none (no result: KCNH2 WT inh)
CN(C(=O)COC(=O)c1n[nH]c2ccccc12)c1ccccc1	KB-V1 MDR tox 8.2µM
CC(C)C[C@@H](CO)N(Cc1ccccc1)S(=O)(=O)N(Cc1ccccc1)[C@H](CO)CC(C)C	MCF10A rereplic inconclusive, KB-3-1 tox inconclusive, KB-V1 MDR tox 21µM! (no result: KCNH2 3.1 block, KCNH2 WT inh)
O=C1OCCN1C(=O)[C@H]1[C@H](c2ccc(F)cc2)C(c2cccc(Cl)c2)=NN1c1ccccc1	MCF10A rereplic 0.58µM, SW480 rerep 18µM
O=C(CSCc1cccc(Br)c1)N/N=C/c1ccc2c(c1)OCO2	MCF10A rereplic inconclusive, KB-3-1 tox 18µM, SW480 rerep inconclusive
Cc1cc(C)n(-c2nc(NCC(C)O)c3c4c(sc3n2)COC(C)(C)C4)n1 (stereo unspecified)	SW480 rerep inconclusive
O=C(Nc1ccn(Cc2ccccc2)n1)c1ccc2c(c1)OCO2	KCNH2 3.1 block -81.0
CCOCCCNC(=O)c1c(N)n(-c2ccc(S(N)(=O)=O)cc2)c2nc3ccccc3nc12	MCF10A rereplic inconclusive, SW480 rerep inconclusive
Cc1cc(C(=O)NCCC(c2ccccc2)c2ccccc2)c(C)o1	MCF10A rereplic inconclusive, SW480 rerep inconclusive
COc1ccc(N/N=C(/N=Nc2nc(C)cc(=O)[nH]2)c2ccccc2)cc1	MCF10A rereplic inconclusive, KB-3-1 tox 6.5µM, KB-V1 MDR tox inconclusive, SW480 rerep inconclusive
C[C@H](CO)N1C[C@H](C)[C@@H](CN(C)S(C)(=O)=O)Oc2c(NC(=O)c3ccncc3)cccc2C1=O	MCF10A rereplic inconclusive, SW480 rerep inconclusive
CC1CCN(C(C)C(=O)Nc2cc(S(=O)(=O)N3CCCCC3)ccc2Cl)CC1 (stereo unspecified)	KB-3-1 tox inconclusive, KB-V1 MDR tox 15µM
O=C1c2ccccc2C(=O)N1CC(=O)N1c2ccccc2Sc2ccccc21	none
COc1ccccc1-n1c(CCC(=O)O)ccc1-c1ccccc1	KB-V1 MDR tox inconclusive
O=C(CSc1ccc2c(c1)OCCO2)Nc1ccccc1	KB-V1 MDR tox inconclusive (no result: MCF10A rereplic, SW480 rerep)
COc1ccc(/C(C)=N/NC(=O)c2nnn(-c3nonc3N)c2-c2cccs2)cc1OC	SW480 rerep inconclusive
CCN(CC(=O)Nc1ccc2c(c1)OCCO2)Cc1cc(=O)oc2c(C)c(C)ccc12	KB-V1 MDR tox 4.1µM
COCCNc1nc(SC)nc2sc3c(c12)CCN(C)C3	none
O=C(O)Cc1sc(Nc2ccccc2)nc1-c1cccs1	MCF10A rereplic 23µM, SW480 rerep inconclusive
Cc1nc2ccccc2c(=O)n1/N=C/c1ccccn1	MCF10A rereplic inconclusive, SW480 rerep inconclusive
O=C1CSC2(C(=O)N(Cc3cccc(C(F)(F)F)c3)c3ccccc32)N1c1ccc(F)c(F)c1 (stereo unspecified)	KB-3-1 tox inconclusive (no result: MCF10A rereplic, KCNH2 3.1 block, KCNH2 WT inh, SW480 rerep)
O=C1[C@@H]2Cc3c([nH]c4ccccc34)[C@@H](c3ccccc3)N2C(=O)[C@@H]2Cc3c([nH]c4ccccc34)[C@@H](c3ccccc3)N12	MCF10A rereplic inconclusive, SW480 rerep 23µM (no result: KCNH2 3.1 block, KCNH2 WT inh, KB-3-1 tox, KB-V1 MDR tox)
COc1cc(C2CC(=O)N(Cc3cccc(F)c3)c3ccccc3S2)cc(OC)c1OC (stereo unspecified)	KB-3-1 tox inconclusive, KB-V1 MDR tox 16µM (no result: MCF10A rereplic, KCNH2 3.1 block, KCNH2 WT inh, SW480 rerep)
Cc1ccc(CNS(=O)(=O)c2c(C(=O)N3CCCCCC3)c(C)n(C)c2C)cc1	none
Cc1ccccc1CSCC(=O)NC1CCCC1	none
O=C(CSc1nc2ncc(Br)cc2[nH]1)Nc1ccccc1-c1ccccc1	MCF10A rereplic 26µM, KB-V1 MDR tox inconclusive
CCCCC[C@H](O)/C=C/[C@@H]1[C@@H](C/C=C\CCCC(=O)OC)[C@@H](O)C[C@H]1O	none
CCN(CC)S(=O)(=O)c1cccc2cccnc12	none
CN(C)c1ccc(/C=N/NC(N)=S)cc1[N+](=O)[O-]	KB-3-1 tox 14.6µM, KB-V1 MDR tox 6.51µM
O=C1CC(N(CCc2ccccc2)C(=S)Nc2cc(Cl)ccc2Cl)C(=O)N1c1c(Cl)cccc1Cl (stereo unspecified)	KB-3-1 tox inconclusive, KB-V1 MDR tox inconclusive
COc1ccc(-c2noc(CN(C)S(=O)(=O)c3c(C)cc(C)cc3C)n2)cc1OC	KB-V1 MDR tox inconclusive (no result: MCF10A rereplic, KCNH2 3.1 block, KCNH2 WT inh, SW480 rerep)
Cc1ccc(CNC(=O)c2ccc(C)c(S(=O)(=O)N3CCCCC3)c2)cc1	none
